C diff growth = inhibitors of Clostridium difficile growth; Clostridium difficile clinical isolate growth, OD600, 24 h; hits give low values; growth activity, negative = inhibition, % at 16 µg/mL (by protocol); hit rate 0.25% among 86,000; AID 1259249;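 active means mean growth activity at or below -80% and every replicate also at or below -80%; inconclusive means mean at or below -80% but some replicate above -80%; inactive means mean growth activity above -80%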
Pf Dd2 growth = inhibitors of Plasmodium falciparum Dd2 growth | P. falciparum Dd2 growth, SYBR Green, 72 h; hits give low values | activity change, % at 10 µM | hit rate 2.3% among 94,000 | AID 1159554; in the data active means activity change below about -80%; inconclusive means no clear call, values can overlap the other calls
T cruzi growth-1 = T. cruzi proliferation inhibition | T. cruzi beta-gal in NIH3T3, GalScreen luminescence, 90 h | inhibition, % at 8.34 µM | hit rate 5.9% among 77,000 | AID 624255;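 active means mean inhibition above about 93%, with at least 55% of replicates each passing it, limit read from the data, passing the limit was not always enough; inconclusive means only one of those two conditions holds; inactive means neither condition holds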
T cruzi growth-2 = Trypanosoma cruzi proliferation inhibition; hit rate 72% among 5,600; T. cruzi beta-gal in NIH3T3, GalScreen luminescence, 90 h; shares compounds with T cruzi growth-1; AID 651739; inhibition, % at 8.35 µM;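 active means mean replicate inhibition above about 95% and at least 55% of replicates individually reaching it, limit read from the data; inconclusive means only one of the two criteria is met; inactive means neither criterion is met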
T cruzi growth-3 = blocks T. cruzi growth in NIH3T3 host cells; AID 651740; hit rate 21% among 5,600; shares compounds with T cruzi growth-1; T. cruzi beta-gal in NIH3T3, GalScreen luminescence, 90 h; inhibition, % at 2.09 µM;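 active means mean inhibition above about 95%, with at least 55% of replicates also reaching it, limit read from the data; inconclusive means meets just one of the two conditions; inactive means meets neither condition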
NIH3T3 tox = NIH/3T3 (mouse) viability loss. shares compounds with T cruzi growth-1. NIH/3T3 viability, CellTiter-Glo ATP luminescence, 90 h. cytotoxicity (signal decrease), % at 8.35 µM. hit rate 14% among 5,600. AID 651742;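 active means mean signal decrease across replicates above about 35% based on untreated-well scatter, with enough replicates individually passing, limit read from the data; inconclusive means no rule stated though some were filed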
NIH3T3 tox 2 = NIH/3T3 (mouse) viability loss; NIH/3T3 viability, CellTiter-Glo ATP luminescence, 90 h; hit rate 56% among 5,600; AID 651744; shares compounds with T cruzi growth-1; inhibition, % at 24.9 µM;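 active means mean loss of cell viability signal at or above a set limit, and enough replicates individually reaching it; inconclusive means meets only the mean limit or only the replicate share; inactive means meets neither condition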
Each line names hits and unclear results; the compound was inactive in the other large screens (follow-up assays come after a bar, where shown); ! = not confirmed by another sample. Shown are actives, neighbours in structure and some others; about 6.7% of the full set was active somewhere.

C[C@@H]1CN([C@@H](C)CO)C(=O)Cc2cc(NC(=O)c3ccncc3)ccc2O[C@H]1CN(C)Cc1ccc(Oc2ccccc2)cc1	T cruzi growth-1 105 | T cruzi growth-2 105 | T cruzi growth-3 inactive | NIH3T3 tox inactive | NIH3T3 tox 2 103
COC(=O)c1cn(CCNC(=O)[C@H](Cc2ccccc2)NS(=O)(=O)c2ccc(C)cc2)nn1	none (no result: Pf Dd2 growth, T cruzi growth-1)
C[C@@H]1CN([C@H](C)CO)C(=O)c2cc(NC(=O)Nc3ccccc3)ccc2O[C@H]1CN(C)S(C)(=O)=O	none
CCCNC(=O)N1[C@@H](C#N)[C@@H](c2ccc(C#Cc3ccc(F)cc3)cc2)[C@@H]1CO	T cruzi growth-1 103 | T cruzi growth-2 107 | T cruzi growth-3 103 | NIH3T3 tox inactive | NIH3T3 tox 2 inconclusive
O=C(c1cccc(F)c1)N1CC[C@@H]2[C@H](CO)Nc3ccc(-c4ccccc4F)cc3[C@@H]21	none
CCCNC(=O)C[C@H]1CC[C@H]2[C@H](COc3ccc(NC(=O)Nc4c(C)noc4C)cc3C(=O)N2C)O1	none
C[C@H]1CCCCO[C@H](CN(C)S(=O)(=O)c2ccc(Cl)cc2)[C@@H](C)CN([C@@H](C)CO)C(=O)c2cc(NC(=O)C3CCCCC3)ccc2O1	Pf Dd2 growth -85, T cruzi growth-1 110 | T cruzi growth-2 110 | T cruzi growth-3 101 | NIH3T3 tox inactive | NIH3T3 tox 2 inactive
CCNC(=O)C[C@@H]1CC[C@H]2[C@H](COc3ccc(NC(=O)Nc4cccc(C)c4)cc3C(=O)N2C)O1	none
C[C@H]1CN([C@@H](C)CO)C(=O)c2cc(C3=CCCCC3)cnc2O[C@@H]1CN(C)C(=O)Nc1ccccc1	none (no result: Pf Dd2 growth)
CCCN(C)C[C@@H]1Oc2cc(C#Cc3ccncc3)ccc2S(=O)(=O)N([C@H](C)CO)C[C@@H]1C	Pf Dd2 growth inconclusive (no result: T cruzi growth-1)
O=S(=O)(NC[C@@H]1N[C@@H](CO)[C@H]1c1ccccc1)c1ccccc1	T cruzi growth-1 104 | T cruzi growth-2 inactive | T cruzi growth-3 inactive | NIH3T3 tox inactive | NIH3T3 tox 2 inactive
O=C(C[C@H]1C[C@@H]2c3cc(NS(=O)(=O)c4ccc(F)cc4)ccc3O[C@@H]2[C@H](CO)O1)NCc1cc(F)ccc1F	none
C/C=C/c1ccc([C@@H]2[C@@H](CO)N3CCCCN(C(=O)Nc4ccccc4F)C[C@H]23)cc1	none
C[C@@H]1CCCCO[C@@H](CN(C)S(=O)(=O)c2ccc(Cl)cc2)[C@@H](C)CN([C@H](C)CO)C(=O)c2cc(NC(=O)CCCCCC(=O)Nc3ccccc3N)ccc2O1	none (no result: C diff growth)
COc1ccc(NC(=O)Nc2ccc3c(c2)C(=O)N([C@@H](C)CO)C[C@@H](C)[C@@H](CN(C)S(C)(=O)=O)OCCCC[C@@H](C)O3)cc1	none
C[C@H](CO)N1C[C@H](C)[C@H](CN(C)Cc2ccc(C(=O)Nc3ccccc3N)cc2)Oc2ccc(N(C)C)cc2CC1=O	none
COc1ccc2c3c(n(C)c2c1)[C@@H](CO)N(CC1CC1)CC31CN(C(=O)Nc2ccccc2)C1	none (no result: T cruzi growth-1)
C[C@H](O)C#Cc1ccc2c(c1)O[C@@H](CN(C)CC1CCCC1)[C@H](C)CN([C@H](C)CO)S2(=O)=O	none
CC(C)C#Cc1ccc2c(c1)O[C@@H](CN(C)C(=O)C1CCCCC1)[C@@H](C)CN([C@H](C)CO)S2(=O)=O	none
C[C@@H]1CN([C@@H](C)CO)C(=O)c2cc(NS(=O)(=O)c3ccc(Cl)cc3)ccc2O[C@@H](C)CCCCO[C@@H]1CN(C)Cc1ccc(C(F)(F)F)cc1	T cruzi growth-1 95.6 | T cruzi growth-2 inactive | T cruzi growth-3 115.6 | NIH3T3 tox inactive | NIH3T3 tox 2 93.3
C[C@H](CO)N1C[C@H](C)[C@H](CN(C)C(=O)C2CC2)Oc2cc(/C=C/c3ccccc3)ccc2S1(=O)=O	none
Cc1ccc(S(=O)(=O)N(C)C[C@@H]2Oc3ncc(C#CCC(C)C)cc3C(=O)N([C@H](C)CO)C[C@H]2C)cc1	T cruzi growth-1 122! | T cruzi growth-2 103 | T cruzi growth-3 inactive | NIH3T3 tox inactive | NIH3T3 tox 2 85
COc1ccccc1C#Cc1ccc([C@@H]2[C@H]3CN(C(=O)C4CC4)CCCCN3[C@H]2CO)cc1	T cruzi growth-1 103 | T cruzi growth-2 109 | T cruzi growth-3 inactive | NIH3T3 tox inconclusive | NIH3T3 tox 2 102
C[C@H](CO)N1C[C@H](C)[C@H](CN(C)S(=O)(=O)c2ccc(Cl)cc2)OCc2cn(nn2)CCCC1=O	none (no result: C diff growth)
COc1ccc(-c2ccc([C@@H]3[C@@H](CO)N4CCCCN(C(=O)c5ccc(F)cc5)C[C@H]34)cc2)cc1	T cruzi growth-1 123 | T cruzi growth-2 inconclusive | T cruzi growth-3 inactive | NIH3T3 tox inactive | NIH3T3 tox 2 57
CN1c2ccc(-c3ccc(F)cc3)cc2[C@H]2[C@H](CCN2C(=O)c2ccncc2)[C@@H]1CO	T cruzi growth-1 inconclusive | T cruzi growth-2 110 | T cruzi growth-3 inactive | NIH3T3 tox inactive | NIH3T3 tox 2 inconclusive
CC(C)C#Cc1ccc([C@@H]2[C@@H](CO)N3CCCCN(S(=O)(=O)Cc4ccccc4)C[C@@H]23)cc1	T cruzi growth-1 101 | T cruzi growth-2 105 | T cruzi growth-3 inactive | NIH3T3 tox 37 | NIH3T3 tox 2 104
O=C(NCCc1ccccc1)[C@@H]1[C@@H](CO)[C@@H]2Cn3c(cccc3=O)[C@H]1N2C(=O)C1CC1	none (no result: Pf Dd2 growth)
C[C@@H]1CCCCO[C@@H](CN(C)CC2CCCCC2)[C@H](C)CN([C@@H](C)CO)C(=O)c2cc(NS(=O)(=O)c3ccc(Cl)cc3)ccc2O1	T cruzi growth-1 102.2 | T cruzi growth-2 104.7 | T cruzi growth-3 inactive | NIH3T3 tox inactive | NIH3T3 tox 2 106.3
COc1ccccc1C#Cc1ccc2c(c1)[C@@H]1[C@@H](CCN1C(=O)c1ccc(F)cc1)[C@@H](CO)N2	none
C[C@H](CO)N1C[C@H](C)[C@@H](CN(C)CC2CCCC2)Oc2cc(C#CC3CC3)ccc2S1(=O)=O	T cruzi growth-1 inconclusive (no result: C diff growth) | T cruzi growth-2 104 | T cruzi growth-3 inactive | NIH3T3 tox inactive | NIH3T3 tox 2 105
Cc1ccc(S(=O)(=O)Nc2cccc3c2O[C@H](CN(C)Cc2ccc(C(=O)Nc4ccccc4N)cc2)[C@@H](C)CN([C@H](C)CO)C3=O)cc1	none (no result: T cruzi growth-1)
Cc1ccc(S(=O)(=O)N(C)C[C@@H]2Oc3ccc(NC(=O)Nc4ccc(F)cc4)cc3CC(=O)N([C@@H](C)CO)C[C@@H]2C)cc1	none (no result: C diff growth)

Compound activity: PubChem, Broad Institute
